From ChEMBL document CHEMBL4888484, “Replenishing the malaria drug discovery pipeline: Screening and hit evaluation of the MMV Hit Generation Library 1 (HGL1) against asexual blood stage Plasmodium falciparum ,using a nano luciferase reporter read-out” (2022) come the findings set out here.

In all, about 4,800 compounds went through this assay and about 420 (8.8%) showed an effect of 50% or more. What follows is part of a selection rich in strong results, with near analogues and random picks from the rest.

In the test the test system is Plasmodium falciparum. Description: Confirmatory screen in NF54 nanoGlo assay, in single point, at 2uM, 72h. It is filed as functional, Erythrocyte. Conditions: timepoint 72 hour.
As to `COc1ccc(CNC(=O)c2ccc(N3C(=O)[C@@H]4Cc5c([nH]c6ccccc56)C(c5cccc(OC)c5)N4C3=O)cc2)cc1` (some centres not stated), the “% Inhibition” value was 49%.

`COC(=O)CN(c1ccccc1)S(=O)(=O)c1ccc2nncn2c1`: the “% Inhibition” value was determined as -1%.

With `CCOC(=O)N1CCc2c(nc(-c3ccc(C)cc3)n(CC(=O)Nc3ccc(C(C)C)cc3)c2=O)C1`, the “% Inhibition” value is listed as -16%.

On to `CC(C)Cn1c(C(F)(F)F)cnc1N`, for which the “% Inhibition” value amounted to 3%.

As to `CCCn1cc(CNc2nnc(C(C)(C)C)o2)cn1`, the “% Inhibition” value is given as -5%.

For the molecule `COc1ccnc(CN2CC[C@](C)(O)[C@H](O)C2)c1`, the “% Inhibition” value was found to be -2%.

On to `COc1ccc(C(=O)N2CC[C@H](c3nc(C4CCOCC4)no3)C2)cc1OC`, for which the “% Inhibition” value came to 2%.

On to `CCOc1cc(C)ccc1S(=O)(=O)NC(C)C`, for which the “% Inhibition” value was found to be -3%.

Regarding `COc1ccc(-c2nn(-c3ccccc3)c(O)c2C(c2ccc(C(=O)O)cc2)c2c(-c3ccc(OC)cc3)nn(-c3ccccc3)c2O)cc1`, the “% Inhibition” value is 2%.

Regarding `Cc1cc(NC(=O)Cn2c(=O)n(CCc3ccccc3)c(=O)c3ccccc32)no1`, the “% Inhibition” value is 4%.

Regarding `O=C(O)C1C2C=CC(O2)C1C(=O)NC1CCCc2ccccc21` (configuration not stated), the “% Inhibition” value is -4%.

Turning to `COc1ccc(-c2cc3n(n2)C[C@@](C)(C(=O)NCc2ccccc2OC)N(c2cccc(OC)c2)C3=O)cc1`, the “% Inhibition” value is reported as 49%.

With `Cc1cc2[nH]ncc2cc1NC(=O)c1ccco1`, the “% Inhibition” value was -8%.

Regarding `COc1cccc([C@H]2CC(=O)Nc3nc(N4CCCCC4)sc32)c1`, the “% Inhibition” value was 6%.

As to `CN(C(=O)C1C(C(=O)O)C1(C)C)c1ccccc1OC(F)F` (configuration not stated), the “% Inhibition” value was -2%.

For `Cc1ccc(C(=O)N2CCCC23CCC3)nn1`, the “% Inhibition” value worked out at -11%.

With `COc1ccc(-c2nccn3cc(C(=O)NCCc4ccncc4)nc23)cc1`, the “% Inhibition” value came to -1%.

Consider `O=C(Nc1ccccc1)c1ccc(Nc2ncc(-c3cccc(F)c3)cn2)cc1`, for which the “% Inhibition” value is on record as -3%.

`COc1ccc2c(c1)[n+](CC(=O)c1ccc(-c3ccc(Br)cc3)cc1)c(CO)n2C`: the “% Inhibition” value amounted to 46%.

With `O=C(NC1CCCCC1)c1cc2c(Cl)ccc3c2n1CCO3`, the “% Inhibition” value is recorded as -10%.

For `Oc1ccc2cc(CN3CCC[C@H](CN4CCCC4)C3)ccc2c1`, the “% Inhibition” value is recorded as 17%.

As to `CCN1CC(=O)N[C@H]2CN(C(=O)CCn3ccnc3C)CC[C@@H]2OCc2cccc(c2)Oc2cc(OC(C)C)cc(c2)C1=O`, the “% Inhibition” value is 9%.

Turning to `O=C(CNC1=NC(=O)C(c2ccccc2)(c2ccccc2)N1)NCc1ccc(F)cc1`, the “% Inhibition” value is -1%.

For `COc1ccc(C(=O)C[n+]2cc(-c3ccc(OC)cc3)n3c2CCCC3)cc1`, the “% Inhibition” value stood at 60%.

As to `CS(=O)(=O)N1C[C@@H]2CCCN2c2cc(C(F)(F)F)ccc21`, the “% Inhibition” value is 4%.

For the molecule `COc1cc(OC)c(OC)cc1CNC(C)C`, the “% Inhibition” value is listed as -2%.

For the molecule `COc1cc(CNC2CCCCC2)cc(Br)c1OCc1ccccc1Cl`, the “% Inhibition” value is 5%.

Take `CCOc1ccc(-n2c(CN3CCN(C(=O)c4ccco4)CC3)nc3ccccc3c2=O)cc1`: the “% Inhibition” value turned out to be 3%.

In the case of `COc1ccc2ncc(=O)n(CCOc3ccccc3)c2c1`, the “% Inhibition” value was 4%.

Turning to `CCn1cc2c(n1)c(=O)n(Cc1ccc(C)cc1)c(=O)n2CC(=O)Nc1ccc(C)cc1C`, the “% Inhibition” value is on record as -10%.

With `CN1CCN(C(=O)CNC(=O)c2cccc(Cl)c2)CC1`, the “% Inhibition” value is -2%.

Turning to `Cn1c2cn(-c3ccc(F)cc3)c(-c3ccccc3)c2c(=O)n1-c1ccccc1`, the “% Inhibition” value is reported as -1%.

On to `N#CC(c1ccc(Cl)cc1)N1N=C(c2ccccc2)CC1c1ccccc1` (configuration not stated), for which the “% Inhibition” value is on record as 4%.

As for `O=C(c1nc(-c2cccs2)cs1)N1CCN(c2ccccc2)CC1`, the “% Inhibition” value is on record as -15%.

With `COc1ccccc1Cn1cnc2c1c(=O)n(C1CCCCC1)c(=O)n2-c1ccccc1Cl`, the “% Inhibition” value is 83%.

On to `Nc1nc(N2CCN(c3ccc(F)c(Cl)c3)CC2)cc([C@H]2C[C@@H](N)C2)n1`, for which the “% Inhibition” value is listed as 32%.

Take `O=C(O)c1csc(-c2csc(CCN3C(=O)c4ccccc4C3=O)n2)n1`: the “% Inhibition” value was 3%.

For the molecule `COc1ccc(CC(=O)NCc2nnc3n2CCC3)cc1`, the “% Inhibition” value is 12%.

Consider `CN1CCN(C2(CNc3ccnc4ccccc34)CCCC2)CC1`, for which the “% Inhibition” value is listed as 91%.

`O=C(c1ccccn1)N1CC(n2cnnc2[C@@H]2CCCO2)C1`: the “% Inhibition” value came out at -8%.

With `Cc1cc(NC(=O)c2ccc(COc3ccc4ccccc4c3)o2)nn1C`, the “% Inhibition” value was -3%.

Consider `Oc1ccc(-c2nnc(-c3ccc(O)cc3)nn2)cc1`, for which the “% Inhibition” value was determined as 51%.

For the molecule `COc1ccccc1CN1COc2cc3c(cc2C1)OCO3`, the “% Inhibition” value is listed as 22%.

`CNc1nc(NCCc2ccccc2)nc2ccccc12`: the “% Inhibition” value turned out to be 80%.

With `Cc1oc(C(=O)N2CC3(CCCC3)c3ccccc32)cc1S(=O)(=O)N(C)C`, the “% Inhibition” value is listed as 4%.

Regarding `CC1(C)CC(=O)C2(Cc3ccccc3N3CCN(Cc4ccccc4)C[C@H]32)C(=O)C1`, the “% Inhibition” value was 8%.

As to `CC[C@@H](CO)NC(=O)Nc1cccc(C)c1`, the “% Inhibition” value is reported as 5%.

Regarding `Cc1cc(N)nc(Nc2ccc(Nc3ccccc3)cc2)n1`, the “% Inhibition” value is recorded as 87%.

On to `O=S(=O)(N[C@H](c1nccs1)C1CC1)c1c(F)cccc1Cl`, for which the “% Inhibition” value is given as 0%.

Take `COc1ccc(-c2c[n+](-c3ccc(Cl)cc3)c3n2CCCCC3)cc1`: the “% Inhibition” value is recorded as 60%.

Regarding `Cc1csc(NC(=O)NCCc2cc(F)cc3c2OCOC3)n1`, the “% Inhibition” value is -14%.

On to `CC1CCN(C(=O)Cc2csc(NC(=O)c3cccc(O)c3)n2)CC(C)C1` (configuration not stated), for which the “% Inhibition” value was found to be -10%.

Regarding `C[C@H](NC(=O)c1nnn(C)c1C(F)(F)F)c1cscn1`, the “% Inhibition” value is reported as 7%.

For `O=C(c1ccc2c(c1)OCO2)N1CCn2c1nc1ccccc12`, the “% Inhibition” value was determined as 65%.

Consider `CC(C)CC(=O)N=c1nc(S)ss1`, for which the “% Inhibition” value worked out at -4%.

For the molecule `N#Cc1ccc(C(=O)N[C@H]2CCCc3c2cnn3-c2ccccn2)cc1`, the “% Inhibition” value came out at 2%.

Turning to `Cc1ccc(-c2nc(CNC(=O)C[C@H]3CNCCO3)[nH]c2-c2ccccn2)cc1`, the “% Inhibition” value is recorded as 22%.

On to `O=C1CCCc2nc3[nH]n(-c4ccccc4)c(=O)c3cc21`, for which the “% Inhibition” value is on record as 8%.

For the molecule `CC(C)(C)NC(=O)CNC(=O)c1cccc(F)c1`, the “% Inhibition” value is recorded as -13%.

Take `Nc1c(-c2ccccc2)nsc1C(=O)NCc1ccc(F)cc1`: the “% Inhibition” value is -2%.

Turning to `O=C(Cc1ccccc1)Nc1c2c(nc3c1CCC3)CCCC2`, the “% Inhibition” value was determined as 3%.

On to `COc1cccc(CNC(=O)Cn2c(=O)n(Cc3cccc(OC)c3)c(=O)c3sccc32)c1`, for which the “% Inhibition” value is given as 2%.

`CCN(CC)CCCNC(=O)c1ccc(-c2nc(CS(=O)(=O)c3ccccc3)c(C)o2)cc1`: the “% Inhibition” value worked out at -10%.

For the molecule `O=C(COc1ccc(Cl)cc1)N1CC(n2cnnc2C2CC2)C1`, the “% Inhibition” value is -7%.

In the case of `Oc1cc(OCc2ccccc2F)ccc1-c1[nH]ncc1-c1ccccc1`, the “% Inhibition” value worked out at 75%.

For the molecule `CCN(CCC1CCN(C(=O)Nc2ccc(OC3CCOCC3)c(C)c2)CC1)CC(C)C`, the “% Inhibition” value is on record as -3%.

On to `O=C(NCc1cccc(Br)c1)c1ccc(Cl)c(-n2cnc3cccnc32)c1`, for which the “% Inhibition” value is on record as -1%.

As to `O=C(Nc1ccccc1)N1CCC[C@H]1c1ccncc1`, the “% Inhibition” value was -12%.

Take `O=C(CCn1c(=O)[nH]c2ccsc2c1=O)NCc1ccccc1`: the “% Inhibition” value is 37%.

For the molecule `COc1ccc(-c2cc(-c3ccccc3)nc(N3CCC(C)CC3)n2)cc1`, the “% Inhibition” value stood at 50%.

With `CC(C)Nc1nc2nonc2n2cnnc12`, the “% Inhibition” value was found to be 69%.

Turning to `CC(C)C(=O)N1CC[C@H](CC(=O)NCc2ccccc2)C1`, the “% Inhibition” value was -4%.

In the case of `COc1ccc(CNC(=O)c2ccc(Cl)c(-n3c(C)nc4cccnc43)c2)c(OC)c1`, the “% Inhibition” value is on record as 2%.

Turning to `COC(CNC(=O)OC(C)(C)C)CC(=O)NC1CC(C)CCC1C(C)C` (configuration not stated), the “% Inhibition” value is on record as -7%.

As to `Cc1cc(C)n(-c2c(C)[nH]c3ccccc23)n1`, the “% Inhibition” value is -7%.

With `O=C(CCC(=O)Nc1cccnc1)NCc1ccc2c(c1)OCO2`, the “% Inhibition” value is -2%.

Take `COCCN1CC2(CCCC2)N(C(=O)COc2ccc(F)cc2)CC1=O`: the “% Inhibition” value was -7%.

As for `Cc1cccnc1C(=O)N1CC(n2cnnc2[C@@H]2CCCO2)C1`, the “% Inhibition” value was -2%.

For `COc1ccc2c(c1)CN(c1nnc(C3CC3)o1)CC2`, the “% Inhibition” value is 7%.

Consider `CCNC(=O)c1csc(COc2ccc3c(c2)[C@H](c2ccc(C)cc2)N(C(=O)CC(C)C)CC3)n1`, for which the “% Inhibition” value is recorded as 36%.

Turning to `O=C(Nc1nc(Cc2ccccc2)cs1)C1CCOCC1`, the “% Inhibition” value was 2%.

For the molecule `CCCCC1NC(=O)N([C@@H]2CCC(=O)N[C@H]2c2ccccc2)C1=O` (some centres not stated), the “% Inhibition” value was 2%.

For `CC(C)c1nc(CN(C)[C@@H](C)C(=O)Nc2nccs2)cs1`, the “% Inhibition” value was 22%.

Turning to `CNc1nc(Nc2ccc3c(c2)OCCO3)nc2ccccc12`, the “% Inhibition” value was determined as 95%.

In the case of `CC(C)c1cnc(NCCCC[C@H]2CCCO2)nc1`, the “% Inhibition” value was -2%.

On to `COc1cc(OC)cc(C(=O)Nc2ccc3nc(N4CCC(C)CC4)cc(C)c3c2)c1`, for which the “% Inhibition” value is 47%.

With `COc1cc(OC)cc(C(=O)Nc2cnc(N3CCCCC3)c(C)c2)c1`, the “% Inhibition” value was found to be 0%.

As for `CC[N+](CC)(CC(=O)OC1CC2CCC1(C)C2(C)C)CC(=O)OC1CC2CCC1(C)C2(C)C` (configuration not stated), the “% Inhibition” value is recorded as 83%.

Turning to `Cc1ccc2nc3c(c(N)c2c1)CCCCN3C`, the “% Inhibition” value is -10%.

Turning to `Cc1ccc(Cn2cnc(NC(=O)CCn3c(=O)cc(C(F)F)c4cn(C)nc43)n2)cc1`, the “% Inhibition” value is -8%.

Turning to `Cc1cc(C)n(S(=O)(=O)c2ccc3c(c2)OCCO3)n1`, the “% Inhibition” value is recorded as -3%.

Take `CC1(C)C[C@@H](NC(=O)COc2ccc(CO)cc2)CCO1`: the “% Inhibition” value was -1%.

For `Cc1cc(C(=O)N[C@@H](C)CO)c(C)n1-c1nccs1`, the “% Inhibition” value was -19%.

Turning to `COc1cccc(CNCCCN2CCOCC2)c1OCc1ccc(Cl)cc1Cl`, the “% Inhibition” value is -1%.

As to `COc1nc(-c2cccc(C(=O)N3C[C@@H]4CC[C@H](C3)C(=O)N4)c2)ncc1F`, the “% Inhibition” value is given as 67%.

As to `CCc1nnc2ccc(S(=O)(=O)Nc3ccc(F)c(F)c3)cn12`, the “% Inhibition” value was -6%.

On to `Cc1ccc([C@@H]2C=C(C(=O)O)Nc3c(C(N)=O)nnn32)cc1`, for which the “% Inhibition” value is -14%.

On to `O=C(Cc1cccs1)NC1CCN(c2nnc3ccc(Cl)cn23)CC1`, for which the “% Inhibition” value was -12%.

In the case of `Cc1ccc(C)c(C(=O)CN2Cc3ccccc3C2=N)c1`, the “% Inhibition” value is listed as 0%.

On to `COc1ccc(CC(=O)N(c2ccccc2)c2ccccc2)cc1`, for which the “% Inhibition” value is reported as 21%.

With `CC(=O)N1CCC(Nc2ccc3c(c2)CCC(=O)N3)CC1`, the “% Inhibition” value was -17%.

As to `c1ccc(NC(Nc2nnn[nH]2)=C(c2ccccc2)c2ccccc2)cc1`, the “% Inhibition” value is 0%.
